# Source: PubChem BioAssay (NCI)
# Compounds without any hit were thinned out: in the full panel of roughly 83,000, 20% have a hit.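 Single-concentration screen, 48 h exposure, 96-well plates. Endpoint: percent growth. Below 10 = active.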 A number with no mark means an inactive call. Active and inactive are the calls of the source.
# Assays:
# Test in all cases: NCI-60 one-dose screen, 48 h (100 = growth as untreated, 0 = no growth, -100 = all killed)
# NCI-H322M lung = settings: 10 µM
# A549/ATCC NSCLC = settings: 10 µM
# DU-145 prostate = settings: 10 µM
# K-562 leukemia = settings: 10 µM
# MOLT-4 leukemia = settings: 10 µM
# SR leukemia = settings: 10 µM
# RPMI-8226 leukemia = settings: 10 µM
# SK-OV-3 ovarian = settings: 10 µM
# MDA-MB-468 breast = settings: 10 µM unless noted
# NCI-H226 lung = settings: 10 µM
# HOP-62 NSCLC = settings: 10 µM
# NCI-H460 lung = settings: 10 µM
# NCI-H522 lung = settings: 10 µM
# COLO 205 colon = settings: 10 µM
# SF-268 CNS = settings: 10 µM
# SF-295 CNS = settings: 10 µM
# SF-539 CNS = settings: 10 µM
# HT29 colon = settings: 10 µM
# SNB-19 CNS = settings: 10 µM
# PC-3 prostate = settings: 10 µM
structure (smiles),measurement,setting,value
O=C(O)CCN1C(=O)/C(=C/C=C/c2ccc([N+](=O)[O-])o2)SC1=S,growth,NCI-H322M lung,31%
same,growth,A549/ATCC NSCLC,10.4%
same,growth,DU-145 prostate,26.3%
same,growth,K-562 leukemia,11.1%
same,growth,MOLT-4 leukemia,-20.4% (active)
same,growth,SR leukemia,0.111% (active)
same,growth,RPMI-8226 leukemia,-19.3% (active)
same,growth,SK-OV-3 ovarian,63.5%
same,growth,MDA-MB-468 breast,-77.8% (active)
COc1cc(-c2nc3ccc(C)cc3[nH]2)ccc1OCc1nnc(-c2ccccc2Br)o1,growth,NCI-H226 lung,65.3%
same,growth,NCI-H322M lung,87.3%
same,growth,HOP-62 NSCLC,73.7%
same,growth,NCI-H460 lung,72.8%
same,growth,NCI-H522 lung,64%
same,growth,A549/ATCC NSCLC,65.1%
same,growth,COLO 205 colon,72.8%
same,growth,DU-145 prostate,80.7%
same,growth,K-562 leukemia,55.8%
same,growth,SF-268 CNS,79.3%
same,growth,SF-295 CNS,-0.44% (active)
same,growth,SF-539 CNS,24.4%
same,growth,HT29 colon,20%
same,growth,SNB-19 CNS,73.9%
same,growth,PC-3 prostate,56.1%
same,growth,MOLT-4 leukemia,41.2%
same,growth,SR leukemia,59.1%
same,growth,RPMI-8226 leukemia,30.1%
same,growth,SK-OV-3 ovarian,75.1%
same,growth,MDA-MB-468 breast,61.6%
CCn1c(SCC(=O)Nc2ccc(-c3nc4ccccc4[nH]3)cc2)nc2ccccc2c1=O,growth,NCI-H226 lung,-65.5% (active)
same,growth,NCI-H322M lung,-68.3% (active)
same,growth,HOP-62 NSCLC,-80.4% (active)
same,growth,NCI-H460 lung,-56.2% (active)
same,growth,NCI-H522 lung,-74.2% (active)
same,growth,A549/ATCC NSCLC,-71.2% (active)
same,growth,COLO 205 colon,-72.7% (active)
same,growth,DU-145 prostate,-50.3% (active)
same,growth,K-562 leukemia,-11.3% (active)
same,growth,SF-268 CNS,-29.4% (active)
same,growth,SF-295 CNS,-66.8% (active)
same,growth,SF-539 CNS,-87.3% (active)
same,growth,HT29 colon,-64.9% (active)
same,growth,SNB-19 CNS,-63.5% (active)
same,growth,PC-3 prostate,-80.6% (active)
same,growth,MOLT-4 leukemia,3.3% (active)
same,growth,SR leukemia,-15.2% (active)
same,growth,RPMI-8226 leukemia,-11.4% (active)
same,growth,SK-OV-3 ovarian,-70.5% (active)
same,growth,MDA-MB-468 breast,-81% (active)
Cc1cc(N/N=C/c2nc(-c3ccc(Cl)cc3)oc2C)c2cc(Br)ccc2n1,growth,MDA-MB-468 breast,-36.6% (active)
CN1C2CCC1/C(=C\c1ccc(Cl)cc1)C1=C2[C@@H](c2ccc(Cl)cc2)C(C#N)=C(N)O1 (stereo not given in full),growth,MDA-MB-468 breast,77.9%
CCC(C)N(CCNc1cc(OC)cc2cccnc12)CC(C)C (stereo not given),growth,MDA-MB-468 breast,-52.5% (active)
COc1ccc(Cc2nnc(Nc3nc4ccccc4s3)s2)cc1,growth,MDA-MB-468 breast,92.6%
CN(C)CCCN(c1nc(C(Cl)(Cl)Cl)ns1)c1nc(C(Cl)(Cl)Cl)ns1,growth,MDA-MB-468 breast,14.5%
O=C(Nc1cccc(-n2cc(-c3ccncc3)c(-c3ccc(Cl)c(O)c3)n2)c1)c1ccc(N2CCOCC2)c(C(F)(F)F)c1,growth,MDA-MB-468 breast,66%
Nc1ccccc1NC(=O)c1ccc(CCCC(=O)Nc2ccc(C3CC3N)cc2)cc1 (stereo not given),growth,MDA-MB-468 breast,-4.41% (active)
CCN(CC)c1ccc(C(=C2C=CC(=[N+](CC)Cc3cccc(S(=O)(=O)O)c3)C=C2)c2ccc(N(CC)Cc3cccc(S(=O)(=O)O)c3)cc2)cc1,growth,MDA-MB-468 breast,12.1%
NC(=O)CCC(C(=O)O)N1C(=O)c2ccc(O)cc2C1=O (stereo not given),growth,MDA-MB-468 breast,109%
C/C(=C\CCc1ccoc1)CC/C=C(\C)CCCN1CCSCC1,growth,MDA-MB-468 breast,22.6%
FC1(F)CCN(Cc2c[nH]c3cc(Cl)ccc23)C[C@H]1CCc1ccccc1,growth,MDA-MB-468 breast,9.33% (active)
O=C1c2c(c3c4cc(Br)ccc4[nH]c3c3ccc4ccccc4c23)C(=O)N1O,growth,MDA-MB-468 breast,62.1%
Oc1ccccc1/C=N/N1CCCCCC1,growth,MDA-MB-468 breast,107%
O=C(NCCN1CCCC1)n1cc(-c2ccncc2)c(-c2cc(O)cc(Cl)c2)n1,growth,MDA-MB-468 breast,75.8%
N#CC1=C(c2ccc(Br)cc2)NC(SCC(=O)c2ccc(Br)cc2)NC1=O (stereo not given),growth,MDA-MB-468 breast,113%
Cc1cn2c(/C=C3/C(=O)Nc4c3ccc3ccccc43)c(C(F)(F)F)nc2s1,growth,MDA-MB-468 breast,7.93% (active)
CCOC(=O)CC(C#N)(CC(=O)OCC)C(=O)OCC,growth,MDA-MB-468 breast,96.9%
O=C1CC(=O)N(c2ccccc2)O1,growth,MDA-MB-468 breast,105%
CC1=NN(c2ccccc2)C(=O)C1C(=O)c1ccccc1 (stereo not given),growth,MDA-MB-468 breast,83.4%
O=C(CNc1nc(-c2cccc([N+](=O)[O-])c2)cs1)Nc1cccc(Cl)c1,growth,MDA-MB-468 breast,98%
COc1cc2ncnc(Nc3ccc(S(=O)(=O)Nc4nccs4)cc3)c2cc1OCCCN1CCOCC1,growth,MDA-MB-468 breast,107%
O=C(Nc1ccc(Nc2ncnc3sc4c(c23)CCOC4)cc1)Nc1ccc(Cl)c(C(F)(F)F)c1,growth,MDA-MB-468 breast,83.5%
Cc1cc(N2CCOCC2)nc(N2CCOCC2)n1,growth,MDA-MB-468 breast,94.6%
O=C(NCCCO)c1cc(Cl)ccc1O,growth,MDA-MB-468 breast,-12.2% (active)
Brc1cccc(-c2cc(-c3ccc4c(c3)OCCCO4)[nH]n2)c1,growth,MDA-MB-468 breast,50.6% [25 µM]
COc1ccc(CCN2C(=O)/C(=C/c3nc(CO)cs3)SC2=S)cc1,growth,MDA-MB-468 breast,27%
O=C(CSc1nc2ccccc2c(=O)n1-c1ccccc1)N/N=C/c1ccc(Oc2ccc(Cl)cc2)cc1,growth,MDA-MB-468 breast,71.6%
Cc1ccc(C(=O)Nc2ccc(CNCCN3CCNCC3)c(C(F)(F)F)c2)cc1C#Cc1cnc2cccnn12,growth,MDA-MB-468 breast,-83% (active)
COc1cccc(-c2nc3sccn3c2-c2ccnc(NCCCNS(=O)(=O)c3ccccc3)c2)c1,growth,MDA-MB-468 breast,1.62% (active)
CCNCCNc1cc(-c2ccc(F)cc2)c(C#N)c2nc3ccccc3n12,growth,MDA-MB-468 breast,-8.31% (active)
COc1cccc(C(=O)Cn2cc(/C=C(\C#N)S(=O)(=O)c3ccccc3)c3ccccc32)c1,growth,MDA-MB-468 breast,104%
O=C(Nc1cccc(-n2cc(-c3ccncc3)c(-c3ccc(Cl)c(O)c3)n2)c1)Nc1cc(C(F)(F)F)cc(C(F)(F)F)c1,growth,MDA-MB-468 breast,-23.9% (active)
CC(C)CCCC(=O)O,growth,MDA-MB-468 breast,90.8%
COc1ccccc1Nc1nc2c(s1)C1=CC[C@H]3[C@@H]4CC[C@H]([C@H](C)CCCC(C)C)[C@@]4(C)CC[C@@H]3[C@@]1(C)CC2,growth,MDA-MB-468 breast,113%
CCC(=O)Oc1c(C)cc(O)c2ccccc12,growth,MDA-MB-468 breast,5.03% (active)
CC/C(=C(/c1ccc(Cl)cc1)c1ccc(OCCN)cc1)c1ccccc1,growth,MDA-MB-468 breast,88.8%
COc1ccc([C@H]2[C@H](O)C(=O)N2c2cc(OC)c(OC)c(OC)c2)cc1F,growth,MDA-MB-468 breast,26.4%
COc1ccccc1Cn1cc2c(c1)-c1oncc1CC2,growth,MDA-MB-468 breast,6.66% (active)
O=S(=O)(NCCCNc1nccc(-n2ccc3cccnc32)n1)c1ccc(Br)cc1,growth,MDA-MB-468 breast,90.3%
O=C(NCCNc1nccc(-c2c(-c3cccc(O)c3)nc3sccn23)n1)Nc1cccc(C(F)(F)F)c1,growth,MDA-MB-468 breast,-40.6% (active)
COc1cc(NC(=O)c2cccc(-c3cc(=O)c4c(O)c(OC)c(OC)cc4o3)c2)cc(OC)c1OC,growth,MDA-MB-468 breast,59.9%
